Screening results (PubChem BioAssay)
Most compounds without a hit are left out; they make up all but 1.6% or so of the library.
KCNQ2 block: rat KCNQ2 potassium channel inhibitors, primary screen, cell-based, CHO-K1, FluxOR thallium flux, B-score | Potassium voltage-gated channel subfamily KQT member 2 (Rattus norvegicus), O88943 | 20 min; hits give low values | B-score at 10 µM | 310,000 tested, 1.1% active | AID 2156, 2009;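 active means fluorescence ratio B-score at most minus 3 library SDs, with starting brightness B-score within 2 library SDs, cut at about -5.5 in these data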
KCNQ2 enhance: potentiators of rat KCNQ2 potassium channel; Potassium voltage-gated channel subfamily KQT member 2 (Rattus norvegicus), O88943; CHO-K1 KCNQ2, FluxOR thallium flux fluorescence; hits give high values; B-score at 10 µM; 310,000 tested, 0.54% active;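 active means fluorescence ratio B-score at least 3 SD of library B-scores, with initial fluorescence B-score within 3 of them, cut at about 5.3 in these data; same plate scores as AID 2156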;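 further: B-score of peak minus minimum over baseline fluorescence ratio after K+ and Tl+ stimulus; positive B-score means potentiation of KCNQ2 with more thallium influx and brighter signal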
Kir21 conf inh: mouse Kir2.1 channel blockers, retest, confirmation, cell-based, FluxOR thallium flux, duplicate. 2,300 tested, 41% active. AID 2032, 2009. Tl flux remaining, % of negative control (hits give low values), % at 10 µM. shares compounds with KCNQ2 enhance. Kir2.1-expressing cells, FluxOR thallium flux fluorescence; hits give low values;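 active means Primary-screen hit whose thallium flux fell at least 3 control SD below untreated wells in both duplicates, with normal baseline fluorescence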;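 further: 0% = blank wells without stimulus and 100% = stimulated no-compound controls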
Target sequence (P35561 whole entry, looked up): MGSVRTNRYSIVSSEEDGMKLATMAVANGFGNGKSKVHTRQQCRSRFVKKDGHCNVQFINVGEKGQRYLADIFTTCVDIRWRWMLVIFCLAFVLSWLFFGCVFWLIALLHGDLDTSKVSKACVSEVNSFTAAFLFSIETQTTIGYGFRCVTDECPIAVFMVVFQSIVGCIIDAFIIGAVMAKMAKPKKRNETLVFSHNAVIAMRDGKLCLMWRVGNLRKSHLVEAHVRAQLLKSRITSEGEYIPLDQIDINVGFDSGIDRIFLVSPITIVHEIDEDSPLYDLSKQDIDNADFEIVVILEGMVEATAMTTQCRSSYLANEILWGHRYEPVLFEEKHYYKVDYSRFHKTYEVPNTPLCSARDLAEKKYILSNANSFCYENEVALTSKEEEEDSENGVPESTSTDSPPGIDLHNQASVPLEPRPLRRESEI
HEK293 ctr: counter-screen for Kir2.1 inhibitors: effect in parental HEK293 cells; shares compounds with KCNQ2 enhance; FluxOR thallium flux fluorescence; 0% = unstimulated blank wells; FluxOR signal as % of negative control (100 = no effect), % at 10 µM; 2,300 tested, 19% active; AID 2105;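 active means dye signal at least 3 control SD above or below untreated wells in both duplicates, raw fluorescence within 3, either direction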;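 further: percent is based on the flux ratio of peak minus minimum fluorescence over baseline F0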
CHO-K1 Tl ctr: nonspecific thallium flux increase in parental CHO-K1, confirmation, counter-screen for KCNQ2 potentiator project, cell-based, FluxOR thallium flux, duplicate | activity increase over 3SD of controls, % at 10 µM | parental CHO-K1 cells, FluxOR thallium flux fluorescence; zero = vehicle mean+3SD, 100% = vehicle-minus-blank window | 1,200 tested, 43% active | shares compounds with KCNQ2 enhance;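 active means signal rise of at least 3 SD above the untreated control mean, in both duplicate wells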;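 further: counter screen of KCNQ2 potentiator hits so any rise reflects channel-independent effects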
KCNQ1 sel pot: human KCNQ1 channel potentiation off-target, confirmation, selectivity assay for KCNQ2 potentiator project, cell-based, CHO, FluxOR thallium flux | shares compounds with KCNQ2 enhance | CHO KCNQ1 stable, FluxOR thallium flux fluorescence; beyond 3SD, as % of vehicle-control signal | activation over 3SD threshold, % at 10 µM | 1,200 tested, 28% active | AID 2283, 2010;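 active means fluorescence ratio rise of at least 3 SD of vehicle wells above their mean, in both replicate wells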;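 further: 0% = vehicle mean plus 3 SD and 100% = vehicle minus unstimulated blank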
KCNQ2 pot conf: rat KCNQ2 channel potentiators, confirmation, cell-based, CHO, FluxOR thallium flux, duplicate. potentiation, less the hit threshold, % at 10 µM. CHO-KCNQ2 cells, FluxOR thallium flux fluorescence. 1,200 tested, 68% active. AID 2287, 2010. shares compounds with KCNQ2 enhance;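 active means fluorescence ratio rising 3 SD or more over the vehicle control mean in both replicates, plus primary screen hit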;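 further: peak minus minimum thallium fluorescence divided by baseline after K/Tl stimulus; 0% = vehicle mean plus 3 SD and 100% = vehicle minus unstimulated blank difference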
Kir21 spec: mouse Kir2.1 channel activation off-target, confirmation, selectivity assay for KCNQ2 potentiator project, cell-based, HEK293, FluxOR thallium flux; HEK293 Kir2.1, FluxOR thallium flux fluorescence; activity over 3SD threshold, % at 10 µM; 1,200 tested, 2% active; shares compounds with KCNQ2 enhance;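 active means fluorescence ratio rise of at least 3 SD above the vehicle-control mean, seen in both replicates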;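 further: 0% = vehicle mean plus 3 SD and 100% = vehicle minus no-stimulus blank window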
KCNQ2 W236L pot: potentiators of retigabine-insensitive KCNQ2 W236L, mechanism study for KCNQ2 potentiator project, cell-based, rat KCNQ2 W236L, CHO, automated patch clamp | 940 tested, 10% active | current increase over 3SD of negative controls (%), hits give high values, % at 25 µM | automated patch clamp current | AID 2558, 2010 | shares compounds with KCNQ2 enhance;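 active means current increase at least 3 SD of the untreated controls above them in both duplicate recordings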
An asterisk follows results filed as active; i = inactive; . = no result shown.

SMILES	KCNQ2 block	KCNQ2 enhance	Kir21 conf inh	HEK293 ctr	others
O=C(CCc1c[nH]c2ccccc12)NC(Cc1ccccc1)C(=O)O (centres undefined)	i	0.14	.	.
Cc1ccc(C(=O)CSC2=C(C#N)C(c3ccco3)C3=C(CCCC3=O)N2)cc1 (centres undefined)	i	6.6*	i	i	CHO-K1 Tl ctr=0.0*;KCNQ1 sel pot=5.9*;KCNQ2 pot conf=-7;Kir21 spec=-30
CCC(C(=O)OCC(=O)NC(=O)c1ccccc1OC)c1ccccc1 (centres undefined)	i	.	70%*	i
CCCN1CCN(CCCNC(=O)c2ccc(CS(=O)c3ccc(OC)cc3)o2)CC1 (centres undefined)	i	0.33	.	.
O=Cc1ccc(-c2ccccc2OC(F)(F)F)o1	i	6.6*	i	i	CHO-K1 Tl ctr=-6;KCNQ1 sel pot=-16;KCNQ2 pot conf=-7;Kir21 spec=-18
Cc1nc(SCC(=O)c2cccs2)c2oc3ccccc3c2n1	i	6*	i	i	CHO-K1 Tl ctr=-16;KCNQ1 sel pot=-4;KCNQ2 pot conf=-7;Kir21 spec=-38;KCNQ2 W236L pot=i
c1ccc(CCCNc2ncnc3nc[nH]c23)cc1	i	1.9	i	i
Cn1ccnc1Sc1ccccc1[N+](=O)[O-]	i	.	.	.
Cc1sc(NC(=O)CSc2nnc(N)s2)c(C#N)c1C	i	0.97	.	.
O=C(CSc1nc(-c2ccco2)cc(C(F)(F)F)n1)N1CCN(c2cccc(Cl)c2)CC1	i	7.9*	i	76%*	CHO-K1 Tl ctr=15*;KCNQ1 sel pot=60*;KCNQ2 pot conf=-16;Kir21 spec=-44
CC(=O)c1ccc(OCC(O)CN2CCN(c3ccccn3)CC2)cc1 (centres undefined)	i	0.22	.	.
CC1CCC(C(C)C)C(OC(=O)COC(=O)c2cccn2C)C1 (centres undefined)	i	.	.	.
Cc1ccc(C)c(CN2CCC(CNC(=O)Nc3ccc(C)c(C)c3)CC2)c1	i	7.6*	i	i	CHO-K1 Tl ctr=60*;KCNQ1 sel pot=-11;KCNQ2 pot conf=10*;Kir21 spec=-31;KCNQ2 W236L pot=i
O=C(CSCc1ccc([N+](=O)[O-])cc1)Nc1ccccc1C(=O)O	i	0.78	.	.
Cc1ccc(/C=C2/Sc3ccc(C(=O)NCc4ccccn4)cc3NC2=O)cc1	i	1.2	.	.
CCCN(C(=O)COC(=O)CNC(=O)c1ccc2ccccc2c1)c1c(N)n(Cc2ccccc2)c(=O)[nH]c1=O	i	0.06	.	.
O=C(Nc1ccc(C(=O)O)cc1)/C(=C\c1ccccc1)NC(=O)c1ccco1	i	0.24	.	.
CC(NC(=S)NC1CCCCC1)c1ccc(C(C)(C)C)cc1 (centres undefined)	i	9.9*	i	i	CHO-K1 Tl ctr=-6;KCNQ1 sel pot=-18;KCNQ2 pot conf=16*;Kir21 spec=-34;KCNQ2 W236L pot=i
CCN1CCN(c2oc(COc3ccc(Cl)cc3)nc2C#N)CC1	i	.	.	.
CCOC(=O)C1=C(C)NC(C)=C(C(=O)OC)C1c1cccc([N+](=O)[O-])c1 (centres undefined)	i	.	.	.
Cn1nc(-c2ccc3c(c2)OCCO3)c2ccccc2c1=O	i	1.2	.	.
Cc1ccc(NC(=O)Cc2ccccc2)c(C)c1	i	6.4*	.	.	CHO-K1 Tl ctr=3.4*;KCNQ1 sel pot=-5;KCNQ2 pot conf=7.4*;Kir21 spec=-48;KCNQ2 W236L pot=i
Cc1cc(=O)[nH]c(-c2ccc(C(F)(F)F)cc2)n1	i	1.1	.	.
N#C/C(=C\c1cccc(Br)c1)C(=O)N1CCCCC1	-8.5*	-8.5	45%*	i
CC(C)CN(C(=O)COC(=O)C12CC3CC(CC(C3)C1)C2)c1c(N)n(Cc2ccccc2)c(=O)[nH]c1=O	i	.	.	.
SMILES	KCNQ2 block	KCNQ2 enhance	Kir21 conf inh	HEK293 ctr	others
COc1ccc(CNC(C)CCc2ccccc2)cc1 (centres undefined)	i	3.1	40%*	i
CC(C)=C(NC(=O)c1ccccc1)C(=O)Nc1ccc(C(=O)O)cc1	i	0.71	.	.
COc1cccc(N2CCN(C(=O)c3cccn4c(=O)c5c(C)c(C)sc5nc34)CC2)c1	i	.	.	.
Cc1ccc(C23CC4CC(CC(C(N)=O)(C4)C2)C3)cc1	i	2	.	.
COc1ccc(-c2csc(NC(=S)NC(=O)c3ccco3)n2)cc1Br	i	5.7*	i	i	CHO-K1 Tl ctr=30*;KCNQ1 sel pot=22*;KCNQ2 pot conf=-10;Kir21 spec=-31
CC1(c2ccccc2)NC(=O)N(CC#N)C1=O (centres undefined)	i	0.14	.	.
COc1ccc2c(c1)-c1c(ssc1=S)C(C)(C)N2C(=O)CSC1=NCCS1	i	.	.	.
Cc1ccc(S(N)(=O)=O)cc1NC(=O)C1CC2CCC1C2 (centres undefined)	i	.	.	.
COc1ccccc1C(=O)NNC(=O)C1CC=CCC1 (centres undefined)	i	.	.	.
CCOC(=O)C1=NN(C(=O)c2ccccc2)C(O)(c2ccc(C)cc2)C1 (centres undefined)	i	3.8	.	.
CCOCCOC(=O)C1=C(C)NC2=C(C(=O)CC(c3cccs3)C2)C1c1ccsc1 (centres undefined)	i	.	.	.
CC1CCc2c(sc3[nH]c(=S)n(C)c(=O)c23)C1 (centres undefined)	i	20*	i	396%*	CHO-K1 Tl ctr=54*;KCNQ1 sel pot=-19;KCNQ2 pot conf=69*;Kir21 spec=-9;KCNQ2 W236L pot=i
COc1ccc(CC(=O)Nc2ccccc2Oc2ccccc2)cc1	i	10*	i	i	CHO-K1 Tl ctr=-29;KCNQ1 sel pot=-6;KCNQ2 pot conf=17*;Kir21 spec=-57;KCNQ2 W236L pot=i
Cc1cc(C(=S)N2CCOCC2)c(C)n1-c1ccc(F)cc1	i	.	.	.
COc1cccc(CN2CCCC(C(=O)c3ccc4c(c3)OCO4)C2)c1O (centres undefined)	i	.	.	.
Cc1cc(NC(=O)CCC(=O)N(c2ccccc2)C(C(=O)NC2CCCC2)c2ccccc2F)no1 (centres undefined)	i	1.7	.	.
CCCOc1ccc(/C(O)=C2/C(=O)C(=O)N(c3ccccn3)C2c2ccc(OC)cc2)cc1C (centres undefined)	i	.	.	.
CCOC(=O)c1ccccc1NS(=O)(=O)c1ccc(C)cc1	i	.	.	.
O=c1c2ccccc2nc(/C=C/c2ccccc2)n1CCCO	i	2.5	.	.
Cc1ccc(CS(=O)(=O)c2ncc(Cl)c(C(=O)Nc3ccc(OC(F)F)cc3)n2)cc1	i	0.85	.	.
Cc1cccc(OCC(=O)NCC(=O)N/N=C/c2cc(Br)cc(Br)c2O)c1	i	10*	i	i	CHO-K1 Tl ctr=6.9*;KCNQ1 sel pot=0.7*;KCNQ2 pot conf=-12;Kir21 spec=-27
